Results on 92 molecules are retold here after PubChem BioAssay AID624168 (Sanford-Burnham Center for Chemical Genomics, 2012).

Screen size: about 360,000 compounds; about 800 (0.22%) were called active.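 The calls were made as follows: active = activation of at least 8% versus controls, or a plate z-score of at least 8; inactive = the rest.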 The sample as a whole holds a higher share of actives than the screen did.

This assay can be described thus: compounds raising alpha-dystroglycan glycosylation – uHTS, Pro5-aDG cells, AlphaScreen, primary screen (AID 624168).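 Also: Pro5 are CHO cells carrying HIG-tagged alpha-DG that lacks glycosylation.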 Particulars: alpha-DG glycosylation AlphaScreen (IIH6), at 10 µM, hits give high values, 0% Pro5, 100% B10-LARGE cell signal. Background: Alpha assays give light when donor and acceptor beads are brought close together.
`CCCCNCc1ccc(SC)cc1`: the activation was 0.3% (inactive).

Regarding `CC(C)(C)c1cc(C(=O)N/N=C/c2ccc([N+](=O)[O-])s2)n[nH]1`, the activation is 2.7% (active). In the case of `O=C(COc1cccc(Cl)c1)NCc1ccccc1` it was 0.1% (inactive); in that of `CC(C)N(C(=O)CSc1nc(COc2ccccc2)nc2ccccc12)C(C)C`, 0.2% (inactive).

As for `CC(C)c1cc(Cn2c3ccccc3c(=O)n2C(C)Cn2cc(C3CC3)nn2)on1` (configuration not stated), the activation is 6.8% (active). For `CC1(C)CC(=O)C=C(NC2CC(C)(C)NC(C)(C)C2)C1`, the activation is -0.2% (inactive). For the molecule `COc1cccc(C(=O)Nc2nnc(S(=O)(=O)N3CCCCC3)s2)c1`, the activation was 10.9% (active). The figure for `Cc1cc(C)c(NC(=S)N2CCCC2C(=O)O)c(C)c1` (configuration not stated) is 0.5% (inactive); for `O=S(=O)(c1ccc(Br)cc1)N1CCC(c2nc3ccccc3[nH]2)CC1` it is 0.7% (inactive); for `Cc1nc(N)nc(Cl)c1CCC1OCCO1` it is 0.5% (inactive). For `O=C(Cc1ccc(S(=O)(=O)N2CCOCC2)s1)N1CCN(c2ccc(C(F)(F)F)cc2[N+](=O)[O-])CC1`, the activation was 0.7% (inactive). `CCOc1ccc(C(=O)Nc2cccc(SC)c2)cc1`: the activation was 0.3% (inactive). The figure for `CCOC(=O)c1cc2sccc2n1Cc1ccc(C#N)cc1` is 0% (inactive); for `Cc1ccc(Nc2cc(=O)n(C3CCCCC3)c(=O)[nH]2)cc1C` it is 0.5% (inactive). For `O=C(NCC(=O)N(Cc1cccs1)C(C(=O)NC1CCCCC1)c1ccco1)c1cccs1` (configuration not stated), the activation is 0.5% (inactive). As for `CC(=O)Oc1cccc(N2C(=O)C3CC=C(Cl)CC3C2=O)c1` (configuration not stated), the activation was 2.9% (active).

For the molecule `Clc1cc(NC2CCCCC2)ncn1`, the activation is 0.2% (inactive).

For `C[C@H](CO)N1C[C@H](C)[C@H](CN(C)C(=O)Nc2ccc(C(F)(F)F)cc2)Oc2c(NC(=O)c3ccncc3)cccc2C1=O`, the activation is -0.2% (inactive). Take `C=CCOc1cccc(CNn2cn[nH]c2=S)c1`: the activation was 0% (inactive). Take `c1ccc2cc3c(NCCN4CCOCC4)ccnc3cc2c1`: the activation was 9% (active). For the molecule `OC[C@@H]1CN(C2CCCC2)C[C@H](n2cnc3c(NC4CCC4)ncnc32)O1`, the activation was 0.3% (inactive). `Cc1ccc(S(=O)(=O)N2CCN(CC(=O)N/N=C/c3ccc(Br)s3)CC2)cc1`: the activation is -0.1% (inactive). On to `Cc1cccc(OCC(O)CN2CCN(S(=O)(=O)c3ccc(C)cc3C)CC2)c1` (configuration not stated), for which the activation is 0.1% (inactive). For `CCn1cc(CN2CCC(C(=O)Nc3cccc(-c4cccc(Cl)c4)c3)CC2)cn1`, the activation is 3.4% (inactive). Regarding `COc1ccc(NC(=O)CSc2nnc(C3CC3)n2C)cc1S(=O)(=O)N1CCCCC1`, the activation is -0.1% (inactive). With `O=S(=O)(N1CCCCC1)N1CCNCC1`, the activation is 0% (inactive). In the case of `O=c1ccc2cc(S(=O)(=O)N3CCN(c4ccccc4)CC3)ccc2o1` it was 8.4% (active). As for `Clc1ccc(-c2cc(C3CCNCC3)[nH]n2)c(Cl)c1`, the activation was 11.1% (active). In the case of `c1ccc2c(C[n+]3csc4ccccc43)cccc2c1` it was -0.1% (inactive); in that of `COc1cc(OC)cc(C(=O)NC(=S)N2CCN(c3ccc(C(F)(F)F)cc3[N+](=O)[O-])CC2)c1`, 0.3% (inactive). On to `O=S(=O)(Nc1ccc(OC(F)(F)F)cc1)c1cccc2nonc12`, for which the activation is -0.1% (inactive). `CCOc1ccc(CCNC(=O)CCc2nnc3ccc(N4CCCC4)nn23)cc1OCC`: the activation was 0.3% (inactive). As for `COCCc1nn2c(=O)cc(COC(=O)c3cc(OC)c(OC)c(OC)c3)nc2s1`, the activation is -0.1% (inactive).

Turning to `CCOCCCNCc1ccc(OCc2ccc(F)cc2)c(OC)c1`, the activation was 0.1% (inactive). In the case of `CNC1(c2nnnn2-c2c(C)cccc2C)CCOC(C)(C)C1` (configuration not stated), the activation is 0.1% (inactive). Consider `COc1ccccc1N1CC(C(=O)Nc2nnc(SCC(=O)NCC3CCCO3)s2)CC1=O` (configuration not stated), for which the activation was -0.1% (inactive).

For `O=C(/C=C/c1ccc(Cl)cc1)NCCCn1ccnc1`, the activation was -0.1% (inactive). On to `O=C(OCC(=O)N1CCc2ccccc21)c1ccc([N+](=O)[O-])cc1`, for which the activation was 0.1% (inactive). As to `CCCN(CCC)C(=O)C1c2ccccc2Oc2ccccc21`, the activation is 0.2% (inactive). Consider `O=C(CN1CCCCC1)NC(=O)Nc1ccccc1F`, for which the activation is 0% (inactive). In the case of `COc1cc(-c2nnc(NC(=O)CS(=O)(=O)c3ccc(Cl)cc3)o2)cc(OC)c1OC` it was 0.5% (inactive). With `O=C(NCc1cccs1)C(=O)NCC1OCCCN1S(=O)(=O)c1ccc(F)cc1` (configuration not stated), the activation is 0% (inactive). The figure for `Cc1c(CN2CCC(CO)(CCOc3ccccc3)CC2)[nH]c2ccc(Cl)cc12` is 2.4% (inactive); for `Fc1cccc(Cl)c1COc1ccc(-c2nnco2)cc1` it is -0.1% (inactive). As for `CCOc1ccc(NC(=O)c2ccc(NC(=O)C3CCCO3)cc2)cc1` (configuration not stated), the activation is 0.1% (inactive). For `Cc1ccc(NS(=O)(=O)c2ccc(F)cc2)nc1`, the activation was -0.2% (inactive). In the case of `C[C@H](CO)N1C[C@H](C)[C@H](CN(C)CC2CC2)Oc2ccc(NC(=O)CCN3CCOCC3)cc2C1=O` it was 0.2% (inactive). `COc1ccc(C)cc1NC(=O)CN(C)S(=O)(=O)c1ccc2c(c1)n(C)c(=O)c(=O)n2C`: the activation was -0.2% (inactive).

On to `COc1cccc(-c2nnc(NC(=O)c3ccc(S(=O)(=O)N(CC(C)C)CC(C)C)cc3)o2)c1`, for which the activation was 6.1% (active). Take `CCc1ccccc1S(=O)(=O)Cc1ccc(C(=O)NCCc2ccccc2)o1`: the activation is 13% (active). With `O=C1OCCOC2CCCc3oc(-c4ccccc4)c1c32` (configuration not stated), the activation was 0.5% (inactive). Regarding `CCCCN(CC)CCCNC(=O)c1ccc(CSc2nc3ccncc3[nH]2)cc1`, the activation was -0.1% (inactive). As to `COc1cccc(NC(=O)N(C)C[C@@H]2Oc3ncc(Br)cc3C(=O)N([C@@H](C)CO)C[C@H]2C)c1`, the activation is 0.2% (inactive). As to `O=C(c1ccc(F)cc1)C1CCN(Cc2cn[nH]c2-c2ccccc2)CC1`, the activation was -0.1% (inactive). `CCOC(=O)N1CCN(S(=O)(=O)c2ccc(C(=O)Nc3ccc(F)cc3F)cc2)CC1`: the activation is -0.1% (inactive). As for `CC(C)[C@@H](C(=O)O)N(Cc1cccc(CN([C@H](C(=O)O)C(C)C)S(C)(=O)=O)c1)S(C)(=O)=O`, the activation is -0.1% (inactive). Consider `COc1ccc(CC(=O)OC(C)C(=O)Nc2ccc(S(N)(=O)=O)cc2)cc1` (configuration not stated), for which the activation was 0.1% (inactive). As to `COc1ccccc1OCC(=O)Nc1c2c(nn1-c1ccc(F)cc1)CS(=O)(=O)C2`, the activation was -0.1% (inactive). For `O=C(c1ccc(N2CCCC2=O)cc1)N1CCN(c2ccc(C(F)(F)F)cc2[N+](=O)[O-])CC1`, the activation was 7% (active). The figure for `CCN(CC)C(=O)C1=C(C)N(Cc2ccc(OC)cc2)C(=O)C(CC(=O)NCc2ccco2)C1` (configuration not stated) is -0.1% (inactive); for `COCCn1c(SCC(=O)c2[nH]c(C)c(C(C)=O)c2C)nc2ccccc2c1=O` it is 0% (inactive); for `COc1ccc(CC(NC(C)=O)C(=O)NC2CCN(C(=O)c3ccc(OC)c(OC)c3)CC2)cc1OC` (configuration not stated) it is -0.3% (inactive).

`O=C(CN(c1cc(C(F)(F)F)ccc1Cl)S(=O)(=O)c1ccccc1)NCc1cccnc1`: the activation was 0.2% (inactive). Take `CCCCN(CC)C(=O)C1CCCN(S(=O)(=O)c2cccc3nsnc23)C1` (configuration not stated): the activation was -0.1% (inactive). `Cc1cccc(CN2CCC(CNC(=O)Nc3ccc(F)c(Cl)c3)CC2)c1`: the activation is 5.2% (active). For `Cc1cc(C)c(S(=O)(=O)n2cc(C(C)C(N)C(=O)O)c3ccccc32)c(C)c1` (configuration not stated), the activation is -0.2% (inactive).

Regarding `CC(C)C(c1nnnn1C(C)(C)C)N1CCN(Cc2cccnc2)CC1` (configuration not stated), the activation was -0.3% (inactive). The figure for `CC(=O)N(c1ccc2oc(=O)sc2c1)S(=O)(=O)c1ccc(C)cc1` is 0% (inactive). Take `Cc1ccc(NC(=O)CN(C)CC(=O)Nc2cccc(F)c2)cc1[N+](=O)[O-]`: the activation was 10% (active).

On to `O=C(NCCN1CCOCC1)Nc1cccc(Cl)c1`, for which the activation is -0.1% (inactive). Take `COC(=O)C(Cc1c[nH]c2ccccc12)NC(=O)CCNC(=O)c1ccco1` (configuration not stated): the activation is 0.2% (inactive). In the case of `OC[C@@H]1CN(Cc2ccc(-c3ccccc3)cc2)C[C@H](n2cnc3c(NC4CCCC4)ncnc32)O1` it was 7.5% (active); in that of `CC[C@]12c3[nH]c4cc(CCC(=O)N(C)C)ccc4c3CCN1C(=O)[C@@H](CC(=O)NCC13CC4CC(CC(C4)C1)C3)C[C@@H]2C(=O)N1CCN(C(=O)C2CC2)CC1`, -0.1% (inactive).

Take `CCN(CC)CCNCc1ccc(OCc2ccc(Cl)nc2)c(OC)c1`: the activation is 0.3% (inactive). As to `O=C(CCSCCc1ccccn1)Nc1nccs1`, the activation was -0.1% (inactive). As for `COc1ccc(CC(=O)Nc2nc(-c3ccc(F)c(F)c3)cs2)cc1OC`, the activation was 2.7% (active). As to `O=[N+]([O-])c1ccc(C=Nc2ccc(Cl)cc2Cl)s1`, the activation was -0.4% (inactive).

Consider `COc1ccc(C2(CNC(=O)Cc3ccc(OC)c(OC)c3)CCCC2)cc1`, for which the activation was -0.3% (inactive). `COc1cccc(CN(C)CC(O)COC(c2ccccc2)c2ccccc2C)c1` (configuration not stated): the activation was 0.1% (inactive).

Consider `O=C(NCC1CCCCC1)NCC1CCCCC1`, for which the activation was -0.2% (inactive).

Consider `COCCCC1CCN(C(=O)C2CCC(=O)N(C3CCCCCC3)C2)CC1` (configuration not stated), for which the activation was -0.3% (inactive). In the case of `O=S(=O)(Nc1ccc(O)c2ccccc12)c1ccc(OC(F)(F)F)cc1` it was 2.6% (active); in that of `Cc1cccc2cc(CN(Cc3cccs3)C(=S)NCc3ccco3)c(=O)[nH]c12`, 0% (inactive).

For the molecule `Cc1cccn2c(=O)nc(SCC(=O)NCc3ccccc3Cl)nc12`, the activation is 0.1% (inactive). Consider `CC(OC(=O)C1CC(=O)N(Cc2ccccc2)C1)C(=O)Nc1ccccc1[N+](=O)[O-]` (configuration not stated), for which the activation was 0.2% (inactive). As for `CCNC(=O)NC(=O)C(C)OC(=O)c1cc(S(=O)(=O)N2CCCCCC2)ccc1OC` (configuration not stated), the activation is 0% (inactive). Turning to `Cc1cc(C)c2[nH]c(=O)c(CN(Cc3ccccc3)C(=S)NCCCN(C)C)cc2c1`, the activation is 8.7% (active). In the case of `Cc1ccc(-c2ccc(CN3C(C(C)C)C(=O)N(Cc4cn(CCC5OCCCO5)nn4)CCS3(=O)=O)cc2)cc1` (configuration not stated), the activation is 0.4% (inactive). `COc1ccc(CC(=O)NC2CCSc3ccccc32)cc1OC` (configuration not stated): the activation is 0.1% (inactive).

Consider `CCn1c(SCc2cccc(C(=O)O)c2)nnc1-c1ccc(Cl)cc1`, for which the activation is 0% (inactive).

For the molecule `O=C(NCc1cccnc1)c1ccc(CS(=O)(=O)c2ccc(Br)cc2)o1`, the activation was -0.2% (inactive).

As for `CCN(CC)CC1(O)CCN(C(=O)c2ccc(Cl)c(Cl)c2)CC1`, the activation was -0.1% (inactive).
